This is one part of a sample in which hits are shown more often than they occur.
Pf Dd2 inh: blocks in vitro growth of P. falciparum Dd2; P. falciparum Dd2 growth, SYBR Green, 72 h; Potency, µM (doses to about 28.9 µM), for the others: top-dose activity, negative = inhibition, hits mostly inhibitors; 120,000 compounds, 4.3% hits; AID 1347417; active = well fitted inhibition curve with a large enough effect;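 also: plate controls were DMSO vehicle for no effect and reference drug for full effect; nearly all actives have a fitted effect of over 65% in size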
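Readout: SYBR Green fluorescence, 485 nm excitation, 535 nm emission, after ~16 h lysis at 37C. Before that, Dd2-infected red cells (2.5% hematocrit) grew 72 h with compound, 29 uM top final concentration.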
* marks the source's active call; other numbers are inactive results; i = inactive; ! = not active in a repeat; [ ] = dose if it differs, or a comment. Potency is read from the fitted curve at half-maximal effect.

SMILES | Pf Dd2 inh
COc1ccc(-c2nc(CSc3nnc(C)n4c3cc3oc(C)cc34)c(C)o2)cc1OC | 44.6%[5.79 µM]
COCCS(=O)(=O)c1ncc(CN(C)C(C)c2ccon2)n1Cc1ccccc1 (stereo not drawn) | -4.0%
CCc1cccc2c(C(CC(=O)N3CCCC3)c3cccc([N+](=O)[O-])c3)c[nH]c12 (stereo not drawn) | 7.94µM*
O=C(Nc1cccc(C(F)(F)F)c1)N[C@H]1CO[C@H]2[C@@H]1OC[C@H]2OC(=O)Nc1ccccc1 | -27.4%
COc1ccc(S(=O)(=O)N2C[C@@H](F)C[C@H]2C(=O)N2CCCCC2)cc1OC | 496.2%
CCc1ccc(S(=O)(=O)c2nnn3c2nc(NCc2ccc(F)cc2)c2ccccc23)cc1 | -24.2%
CCn1ccnc1CN1CCCC12CCN(c1ccc(C(F)(F)F)cn1)CC2 | -7.1%
O=C1CC(c2ccccc2)N(C(=O)NCc2ccccc2)CCCCCN1 (stereo not drawn) | -1.7%
CCn1cc(S(=O)(=O)NCCc2ncc(C)n2Cc2ccc(F)cc2)cn1 | 6.31µM*
Cc1ccc(-c2cccc(CN)c2)c(C)c1 | 14.1µM*
CC(=O)Nc1ccc(CN2CCC(c3nc4ccc(C)cc4c(=O)[nH]3)CC2)cc1 | -10.9%
Clc1ccc(CNc2nc3ccccc3c3nc(-c4cccnc4)nn23)cc1 | 28.9%
CC(C)CCNC(=O)Cc1ccc(NC(=O)N2CCCCc3ccccc32)cc1 | i
CCCNC(=O)N1CCCC(c2nn(C)c(=O)n2CC)C1 (stereo not drawn) | 3.0%
CCn1cc(C(=O)NCc2ccccc2Cl)c(=O)c2cc(S(=O)(=O)N3CCCCC3)ccc21 | 0.8%
CCc1noc(-c2cccn3c(CNC(=O)C4CCC4)nnc23)n1 | i
COc1ccc(Br)cc1CNC(=O)c1cc2c(=O)n(C)c3ccccc3c2s1 | 25.1%
CN(C)CC(=O)N1Cc2ccccc2CC2(CCN(CC3CCOCC3)C2)C1 (stereo not drawn) | -20.8%
COc1cccc(-c2nc3cc4c(cc3cc2CN2CCSCC2)OCO4)c1OC | 11.2µM*
O=C(c1ccc(Cl)cc1)N1CCC(OC2CCN(Cc3cccnc3)CC2)CC1 | i
Cc1ccc(S(=O)(=O)c2cn(CC(=O)Nc3ccc(Cl)cc3)c3ccc(F)cc3c2=O)cc1C | i
O=C1NCCCCCCN(C(=O)CN2CCCC2=O)[C@H]2C[C@H](c3nc(Cc4ccccc4)no3)C[C@@H]12 | -29.3%
COCC(=O)NC1CCC12CCN(C(=O)c1ccc3ccccc3n1)CC2 (stereo not drawn) | i
O=C1Cc2cc(S(=O)(=O)N3CCN(c4ccccc4)CC3)ccc2N1 | 12.5%
O=C(O)c1cccc(-c2cc(C(F)(F)F)ccc2Cl)c1 | 4.3%
SMILES | Pf Dd2 inh
Cc1ccc(CN2CCCC3(COc4ccccc4C(=O)N3)C2)cc1 (stereo not drawn) | 12.6µM*
COc1ccccc1-c1cc(C(=O)N2CCCC2)nn2cccc12 | 0.1%
Cc1ccc(NC(=O)Cn2c(-c3cnccn3)nc(C)c(C)c2=O)cc1C | -23.6%
COc1ccc(C2=CC(c3cc(Br)ccc3F)n3c(nc4ccccc43)N2)cc1 (stereo not drawn) | -22.7%
O=C(C1CC1)N1CC[C@](O)(c2ccccc2)[C@H](N2CCCC2)C1 | i[5.79 µM]
CCCCC(=O)N1CC(=O)Nc2ccc(F)cc2C1c1ccc(F)cc1 (stereo not drawn) | 7.94µM*
CC(C)c1ccc(S(=O)(=O)c2nnn3c2nc(N2CCOCC2)c2ccccc23)cc1 | -28.7%
CC1=C[C@@H](CNC(=O)C2CC2)[C@H](C(C)C)C[C@H]1CC(=O)N1CCOCC1 | i
O=C(C1CCCC1)N1CCC(CCOc2ccc(F)cc2)C1 (stereo not drawn) | i
O=C(Nc1cccc(Cl)c1)C1=NO[C@@H]2CN(c3cccnc3)C[C@H]12 | i
CCOc1ccccc1NC(=O)Cc1noc2ccc(C)cc12 | -1.7%
CCOc1ccc(C(=O)Nc2ccc3nc(Nc4cccc(C(F)(F)F)c4)cc(C)c3c2)cc1OCC | 3.16µM*
CC1(c2noc(C3CC3)n2)CCN(C(=O)CCc2nc3ccc(Cl)cc3[nH]2)CC1 | i
Cc1cc(C(=O)NCc2ccnc3[nH]ccc23)ccc1Cl | -1.5%[44.1 µM]
COC(=O)c1ccc2nc(C[C@@H]3C[C@@H](C(C)C)[C@H](CNC(=O)c4cccnc4)C=C3C)[nH]c2c1 | 7.94µM*
COCc1cn2c(=O)n(C)cc(-c3ccnc(OC)c3)c2n1 | -11.4%[44.1 µM]
Cc1ccc2sc(NC(=O)c3ccc4c(c3)OCCO4)nc2c1C | 24.1%
CCCC1=Nc2cc(C(=O)NCCc3ccccc3)ccc2Sc2ccc(C)cc21 | 6.31µM*!
Cc1cccc(C(=O)N2CC(N(C)Cc3cccnc3)C2)c1 | -4.7%
O=C(Cn1cccn1)N1CC(F)(F)C[C@H]1c1nc(C2CC2)no1 | 37.7%
Cc1cc(-c2ccc(S(=O)(=O)Nc3ccc(Br)c(C)c3)s2)on1 | 2.6%
O=C(Cc1ccc(F)cc1)N1CCC2(CC1)NC(=O)N(c1ccccc1Cl)N2 | -0.5%
Cc1cc(C(=O)N2CCc3c(nc(-c4ccc(F)cc4)[nH]c3=O)C2)nn1C | -7.7%
N#Cc1ccc(CN2CCC3(CC2)COc2ccccc2C(=O)N3)cc1 | 2.51µM*
COc1ccc(CCNC(=O)c2ccc3c(c2)N(Cc2cccc(C)c2)C(=O)c2ccccc2S3(=O)=O)cc1OC | i
SMILES | Pf Dd2 inh
CCOc1ccc(C2c3cc(OCC)c(OCC)cc3CC(=O)N2c2ccc(C(=O)O)cc2)cc1OCC (stereo not drawn) | 61.1%
Cn1cc(CN2CC[C@@H](c3ccc4c(c3)OCO4)[C@H](O)C2)c2ccccc21 | 8.91µM*
COc1ccc(C(=O)N2CCn3c(nn(-c4ccc(C)cc4)c3=O)C2)cc1 | -0.1%
CN1CCC(C2CCN(Cc3ccc(CCC(C)(C)O)cc3)CC2)CC1 | -18.9%
CN(C)c1ccc(CN2CCC[C@H]2c2nc(-c3ccnc(N4CCC(C(N)=O)CC4)c3)no2)cc1 | i
Cc1ccc(NC(=O)C2CCN(c3nnc(C)c4c(C)n(-c5ccccc5)nc34)CC2)c(Cl)c1 | 40.8%
COc1cc(NC(=O)NC(C)c2c(-n3cccc3)sc3c2CCCC3)cc(OC)c1OC (stereo not drawn) | -17.3%
Cc1ccc(C(C)CCN2CCC(N3CCC(C(=O)NC4CC4)CC3)CC2)o1 (stereo not drawn) | -13.0%
Cn1c(SCC(=O)Nc2nc3ccccc3s2)ncc(C(=O)Nc2ccc(Cl)cc2)c1=O | 30.1%
COc1ccc(C)cc1Nc1nc2cc(Cl)c(Cl)cc2nc1-n1nc(C)cc1C | 54.8%
O=C(NCCc1ccccc1)C1CCCN(C2CCN(Cc3ccncc3)CC2)C1 (stereo not drawn) | 10µM*
COc1ccc(CCNC(=O)CN2C(=O)NC3(CCCCC3)C2=O)cc1OC | -18.2%
COC(=O)[C@@H]1Cc2c([nH]c3ccccc23)[C@H]2C[C@@H](NCCc3cnc[nH]3)C[C@@H](c3cccc(Cl)c3)N21 | i
Cc1ccc(-n2c(=O)c3c(C)c(C)sc3n(Cc3ccc(F)cc3Cl)c2=O)cc1C | i
COc1cccc(S(=O)(=O)N2C[C@@H](F)C[C@H]2C(=O)N2CCc3ccccc3C2)c1 | -10.5%
CCCc1nnc([C@H]2CCN(Cc3ccc(NC(C)=O)cc3)C2)o1 | i
COc1ccc(NC(=O)c2ccc3c(c2)OCCN(CCC(F)(F)F)C3)c(F)c1 | -23.1%[44.1 µM]
CC(C)C[C@@H]1N[C@H](C(=O)O)Cc2cn(Cc3nccn3C)c3cccc1c23 | i
CCn1ncc(N2CCC(NC(=O)c3ccc(C)c(C)c3)CC2)cc1=O | -10.4%
NC(=O)COc1ccc(C(=O)N[C@@H]2CN(C(=O)Nc3cccc(C(F)(F)F)c3)CCC[C@H]2O)cc1 | i
COc1ccc2c(c1)CCc1c(C(=O)Nc3cnn(Cc4ccc(Cl)cc4Cl)c3)noc1-2 | 7.94µM*
Cc1ccc(NC(=O)Cn2cc(S(=O)(=O)Cc3cccc(Cl)c3)c3ccccc32)cc1C | 2.0%

Bioassay records (PubChem BioAssay)
